Compounds with a hit are over-represented: about 3.5% of the library has one in this group of screens.
Anthrax LF inh2 = blocks Bacillus anthracis lethal factor protease; P15917; multiplex microsphere protease cleavage assay, LF; inhibition, % at 10 µM; actives 0.12% (n = 360,000); note: plate controls were buffer without enzyme for full effect and enzyme alone for no effect
Target sequence (P15917 whole entry, looked up): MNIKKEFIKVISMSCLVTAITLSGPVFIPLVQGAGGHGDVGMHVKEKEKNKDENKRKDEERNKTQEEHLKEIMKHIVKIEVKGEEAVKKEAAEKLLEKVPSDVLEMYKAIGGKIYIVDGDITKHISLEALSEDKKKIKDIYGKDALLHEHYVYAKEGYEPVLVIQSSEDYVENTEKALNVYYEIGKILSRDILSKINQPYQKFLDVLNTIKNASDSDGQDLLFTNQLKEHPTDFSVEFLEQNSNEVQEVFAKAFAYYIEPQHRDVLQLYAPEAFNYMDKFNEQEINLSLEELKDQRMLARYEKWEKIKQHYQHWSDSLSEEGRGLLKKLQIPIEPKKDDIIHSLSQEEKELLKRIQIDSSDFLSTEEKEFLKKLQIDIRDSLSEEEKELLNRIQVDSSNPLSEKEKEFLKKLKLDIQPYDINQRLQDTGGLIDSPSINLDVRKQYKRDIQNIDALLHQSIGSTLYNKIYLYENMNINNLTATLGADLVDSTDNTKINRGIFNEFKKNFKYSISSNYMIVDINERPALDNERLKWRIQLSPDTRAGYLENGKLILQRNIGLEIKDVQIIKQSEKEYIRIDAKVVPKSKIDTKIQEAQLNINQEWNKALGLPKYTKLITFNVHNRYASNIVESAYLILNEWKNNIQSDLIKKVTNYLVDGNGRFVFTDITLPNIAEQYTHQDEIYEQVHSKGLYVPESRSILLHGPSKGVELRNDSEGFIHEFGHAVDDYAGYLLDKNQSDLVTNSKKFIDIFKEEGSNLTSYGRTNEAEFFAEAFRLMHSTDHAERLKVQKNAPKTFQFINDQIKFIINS
BoNT-A LC inh2 = blocks Botulinum neurotoxin A light chain protease | multiplex microsphere protease substrate cleavage, flow cytometry | actives 0.17% (n = 360,000) | inhibition, % at 10 µM; note: plate controls were buffer without enzyme for full effect and enzyme alone for no effect
Autofluor counter = counter-screen for toxin protease inhibitors: compound fluorescence | compound autofluorescence counterscreen, microsphere flow cytometry; hits give high values | fluorescence intensity (concentration not given with the values) | actives 3.1% (n = 360,000) | AID 624483; in the data active = fluorescence intensity above about 16000; inconclusive = no clear call, values can overlap the other calls
BoNT F protease = BoNT F light chain protease inhibition; Multiplex microsphere protease cleavage assay, flow cytometry; inhibition, % at 10 µM; actives 0.22% (n = 360,000); AID 588497; in the data active = inhibition above about 35%, passing the limit was not always enough; inconclusive = no clear call, values can overlap the other calls; note: plate controls were buffer without enzyme for full effect and enzyme alone for no effect
Numbers without * were called inactive. Cut-off read from the data, not from the text of the source, unless noted: active = inhibition above about 30%; inconclusive = no clear call, values can overlap the other calls; inactive = below that.

Results for CC1=C(C(=O)Nc2ccccc2)C(c2ccc(C)cc2)N=C(Nc2nc3ccccc3o2)N1 (centres undefined) ?
Anthrax LF inh2: -2; BoNT-A LC inh2: -2; Autofluor counter: 23563*; BoNT F protease: -2

What do the screens show for `O=C(C[n+]1cc(Br)cc2ccccc21)c1ccccc1`?
Anthrax LF inh2: 46*; BoNT-A LC inh2: 100*; Autofluor counter: 6295; BoNT F protease: 34

How did O=C(NCc1ccc2c(c1)OCO2)c1c[nH]c2ccc(S(=O)(=O)N3CCOCC3)cc2c1=O do in these assays?
Anthrax LF inh2: -7; BoNT-A LC inh2: 2; Autofluor counter: 21299*; BoNT F protease: 4

What do the screens show for `COc1cccc(-c2[nH]nc3c2C(c2ccsc2)C(C#N)=C(N)O3)c1` (centres undefined)?
Anthrax LF inh2: 1; BoNT-A LC inh2: 2; Autofluor counter: 22773*; BoNT F protease: 0

How did O=C(CN(Cc1cccs1)C(=O)CNS(=O)(=O)c1ccccc1)NCc1ccco1 do in these assays?
Anthrax LF inh2: 2; BoNT-A LC inh2: 1; Autofluor counter: 2589; BoNT F protease: 7

Results for COc1cc(OC)cc(-c2nc3ccccc3s2)c1 ?
Anthrax LF inh2: 2; BoNT-A LC inh2: -2; Autofluor counter: 23472*; BoNT F protease: -6

How did CCCCCC(=O)N1C[C@@H](n2cc(COC(=O)c3ccccc3)nn2)[C@H](O)C[C@@H]1c1ccc(C)cc1 do in these assays?
Anthrax LF inh2: -2; BoNT-A LC inh2: 0; Autofluor counter: 2913; BoNT F protease: 0

How did CCN(CC)CCCOC(=O)C(OC(C)C)(c1ccccc1)c1ccccc1 do in these assays?
Anthrax LF inh2: -22; BoNT-A LC inh2: 36*; Autofluor counter: inconclusive; BoNT F protease: 43*

Results for CCOc1ccc(C(=O)NCc2cccnc2)cc1 ?
Anthrax LF inh2: -6; BoNT-A LC inh2: -1; Autofluor counter: 4258; BoNT F protease: -3

How did Cc1ccccc1NC(=S)NNC(=O)c1ccoc1C do in these assays?
Anthrax LF inh2: 0; BoNT-A LC inh2: -5; Autofluor counter: 24040*; BoNT F protease: -6

Results for CN(C)CCN1CCN(C2CN(Cc3ccccc3)S(=O)(=O)C2)CC1 (centres undefined) ?
Anthrax LF inh2: -2; BoNT-A LC inh2: 1; Autofluor counter: 5401; BoNT F protease: -4

Results for CCNC(=O)C1(C)CCN(C(=O)c2ccc(OC)cc2OC)C1 (centres undefined) ?
Anthrax LF inh2: 0; BoNT-A LC inh2: 0; Autofluor counter: 2982; BoNT F protease: 6

Results for COc1ccc(/C=C/C(=O)OCC(=O)NCCc2ccccc2)c(OC)c1 ?
Anthrax LF inh2: -3; BoNT-A LC inh2: -1; Autofluor counter: 3482; BoNT F protease: 1

Results for Cc1ccc(C(O)c2ncc(-c3ccc4ccccc4c3)[nH]2)cc1F (centres undefined) ?
Anthrax LF inh2: -3; BoNT-A LC inh2: -1; Autofluor counter: 3588; BoNT F protease: -3

What do the screens show for `N#CC(C(O)c1ccccc1)N1CCOCC1` (centres undefined)?
Anthrax LF inh2: 3; BoNT-A LC inh2: 0; Autofluor counter: 3645; BoNT F protease: 7

Results for COc1ccc(S(=O)(=O)Nc2c(C)n(C)n(-c3ccccc3)c2=O)cc1Br ?
Anthrax LF inh2: -10; BoNT-A LC inh2: -2; Autofluor counter: 3820; BoNT F protease: -7

Results for COc1ccc(C(=O)O/N=C/c2c(C(F)(F)F)nn(C)c2SCc2ccccc2Cl)cc1 ?
Anthrax LF inh2: -2; BoNT-A LC inh2: 1; Autofluor counter: 22636*; BoNT F protease: -2

Results for COc1cc(C)cc(OC)c1OCC(=O)Nc1cc(C)on1 ?
Anthrax LF inh2: -4; BoNT-A LC inh2: 0; Autofluor counter: 2833; BoNT F protease: 5

What do the screens show for `CCCCCn1c(CN2CCN(Cc3ccccc3)CC2)nc2c1c(=O)n(C)c(=O)n2C`?
Anthrax LF inh2: -8; BoNT-A LC inh2: 5; Autofluor counter: 20660*; BoNT F protease: 7

What do the screens show for `CCc1ccc(OCC2Cn3c(nc4c3c(=O)[nH]c(=O)n4C)O2)cc1` (centres undefined)?
Anthrax LF inh2: -5; BoNT-A LC inh2: 1; Autofluor counter: 4085; BoNT F protease: inconclusive

What do the screens show for `CCN1C(=O)/C(=C\N(C)C)c2ccccc21`?
Anthrax LF inh2: -9; BoNT-A LC inh2: -2; Autofluor counter: 7006; BoNT F protease: -13

Results for COc1ccc(-c2oc3c(c2C#CC2(O)CCCCC2)C(OC)CCC3)cc1 (centres undefined) ?
Anthrax LF inh2: -3; BoNT-A LC inh2: 0; Autofluor counter: 5903; BoNT F protease: 13

What do the screens show for `NCc1ccccc1`?
Anthrax LF inh2: -13; BoNT-A LC inh2: -1; Autofluor counter: 6113; BoNT F protease: -8

What do the screens show for `COc1ccccc1-c1noc2c1C(=O)N(Cc1cn(Cc3ccccc3)nn1)CC2`?
Anthrax LF inh2: 2; BoNT-A LC inh2: 0; Autofluor counter: 5830; BoNT F protease: 6

What do the screens show for `CC(C)c1ccc(NC2CCCN(C(=O)CN3CCCCC3=O)C2)cc1` (centres undefined)?
Anthrax LF inh2: -4; BoNT-A LC inh2: 0; Autofluor counter: 3969; BoNT F protease: -4

What do the screens show for `COc1ccc(N(CC(=O)N/N=C/c2ccc(-c3ccc([N+](=O)[O-])cc3)o2)S(=O)(=O)c2ccc(C)cc2)cc1Cl`?
Anthrax LF inh2: 44*; BoNT-A LC inh2: 56*; Autofluor counter: 2649; BoNT F protease: 42*

Results for CC(C)(C)NC(=O)C1CC(=O)OC1(C)C (centres undefined) ?
Anthrax LF inh2: 0; BoNT-A LC inh2: -4; Autofluor counter: 21395*; BoNT F protease: -5

How did O=C1N(Cc2ccccc2F)c2ccccc2C12OCCCO2 do in these assays?
Anthrax LF inh2: -1; BoNT-A LC inh2: 0; Autofluor counter: 20831*; BoNT F protease: -3

What do the screens show for `Cc1cccc(NC(=O)COc2ccccc2)c1`?
Anthrax LF inh2: -1; BoNT-A LC inh2: -11; Autofluor counter: 26330*; BoNT F protease: -14

How did COc1ccc(CN(C)C(=O)c2cccc(S(=O)(=O)N3CCCc4ccccc43)c2)c(OC)c1OC do in these assays?
Anthrax LF inh2: -3; BoNT-A LC inh2: 0; Autofluor counter: 3533; BoNT F protease: -3

Results for COc1cc(/C=N/NC(=O)COc2ccccc2C)ccc1OC(=O)c1cccs1 ?
Anthrax LF inh2: -2; BoNT-A LC inh2: inconclusive; Autofluor counter: 22564*; BoNT F protease: 0

How did COc1ccc2cc(C(=O)NCc3ccco3)c(=Nc3ccc(C(=O)O)cc3)oc2c1 do in these assays?
Anthrax LF inh2: 2; BoNT-A LC inh2: -1; Autofluor counter: 4196; BoNT F protease: -3

What do the screens show for `CC(C)(C)c1cnnn1-c1ccc(NC(=O)c2ccc(Br)o2)cc1`?
Anthrax LF inh2: -1; BoNT-A LC inh2: -3; Autofluor counter: 20983*; BoNT F protease: -5

How did CC(C)(C)c1cc(Cc2ccccc2)[nH]n1 do in these assays?
Anthrax LF inh2: -5; BoNT-A LC inh2: inconclusive; Autofluor counter: 23025*; BoNT F protease: -2

What do the screens show for `CCn1c(Cc2ccccc2)nnc1SCC(=O)Nc1nc(C)c(C)s1`?
Anthrax LF inh2: 0; BoNT-A LC inh2: 2; Autofluor counter: 21539*; BoNT F protease: 6

Results for Cc1nn2c(N3CCN(C)CC3)cc(C(C)(C)C)nc2c1-c1ccccc1 ?
Anthrax LF inh2: -6; BoNT-A LC inh2: -1; Autofluor counter: 5955; BoNT F protease: -4

Results for CC(=O)Nc1cccc(Nc2cnccn2)c1 ?
Anthrax LF inh2: -12; BoNT-A LC inh2: 0; Autofluor counter: 6288; BoNT F protease: 2

Results for CCOc1ccc(NC(=O)N2CCN(S(C)(=O)=O)CC2)cc1 ?
Anthrax LF inh2: -9; BoNT-A LC inh2: -1; Autofluor counter: 3272; BoNT F protease: -5

Screening data (PubChem)
